Data: PubChem BioAssay (NCI)
Compounds without any hit were thinned out: in the full panel of roughly 83,000, 20% have a hit.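 Activity criterion: percent growth below 10, measured after cells in 96-well plates were exposed to a single compound concentration for 48 hours.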 Activity calls are given as the source filed them.

test system: CAKI-1 renal; experiment: NCI-60 one-dose screen, 48 h (100 = growth as untreated, 0 = no growth, -100 = all killed); details: 10 µM unless noted
Description: Growth inhibition of the CAKI-1 human tumor cell line is measured as a screen for anti-cancer activity. Cells are grown in 96 well plates and exposed to the test compound for 48 hours. Compounds are tested at a single concentration, which is 10^-5 M for most compounds. The reported endpoint is percent growth (GI% or GIPRCNT), where numbers from 0 - 100% represent growth inhibition, and numbers from -100% - 0 represent cell death. For example, a value of 40 represents 60% growth inhibition. A value of 0 means no net growth occurred over the course of the experiment. A value of -40 indicates 40% of cells at the beginning of the experiment died by the end of the experiment. A value of -100 means all cells are dead at the end of the experiment.
NCI-60 Human Tumor Cell Lines Screen was performed using the standard one-dose NCI protocol, which is described in more detail at https://dtp.cancer.gov/discovery_development/nci-60/default.htm.
Compounds with GIPRCNT values below 10 were considered active. Activity score was based on GIPRCNT using the following formula: […]
Score is 0 for GIPRCNT values of 100 or above, 50 for GIPRCNT values of 0, and 100 for GIPRCNT values of -100.

Row | Structure (SMILES) | growth
1 | Nc1cc(Cl)c(S(N)(=O)=O)cc1S(N)(=O)=O | 107% (inactive)
2 | CC1(C)OC(=O)C(=Cc2ccccc2Br)C(=O)O1 | 94.8% (inactive)
3 | O=c1ccn(C2OC(CO)C(O)C2F)c(=O)[nH]1 (stereo not given) | 107% (inactive)
4 | CC(=O)Oc1c(C)c(OC(C)=O)c2c(c1C(C)=O)OC1CC(=O)C(C(C)=O)=C(O)C21C (stereo not given) | 99.3% (inactive)
5 | CO[C@H]1CC(O[C@@H]2/C(C)=C/C[C@@H]3C[C@@H](C[C@]4(CC[C@H](C)[C@@H](C5CCCCC5)O4)O3)OC(=O)[C@@H]3C=C(C)/C(=N/O)[C@H]4OC/C(=C\C=C\[C@@H]2C)[C@]43O)O[C@@H](C)C1O (stereo not given in full) | -73.8% (active)
6 | Clc1ccc2c(Nc3ccc4oc(NCCN5CCCC5)nc4c3)ccnc2c1 | 94.1% (inactive)
7 | O=C(Nc1nc2ccccc2s1)c1cc(-c2ccc(F)cc2)n2nc(-c3ccccc3)cc2n1 | 53.2% (inactive)
8 | O=C1NCN(c2ccccc2)C12CCN(CCCC(c1ccc(F)cc1)c1ccc(F)cc1)CC2 | 76.8% (inactive)
9 | CC(O)c1nc2c(c(=O)n(C)c(=O)n2C)n1C (stereo not given) | 89.2% (inactive)
10 | O=C(Nc1ccc(Cl)cc1)Nc1ccc(Nc2nncc3ccccc23)cc1 | 20.6% (inactive)
11 | Cc1cc(NC(=O)Nc2cc(Cl)ccc2C)no1 | 96.1% (inactive)
12 | CCC1=C(c2ccc(OC)cc2)C(C)(C)Oc2c1ccc(O)c2CN1CCCC1 | 44.5% (inactive)
13 | COc1cc(/C=C/C(=O)c2c(-c3ccc(Cl)cc3)nc3sc(C)nn23)cc(OC)c1OC | 93.7% (inactive)
14 | COc1ccc(/C=C2\NC(=S)NC2=O)cc1 | 98.7% (inactive)
15 | CN(C)c1cccc2c(S(=O)(=O)N[C@H]3CC[C@H]4[C@@H]5CCc6cc(O)ccc6[C@H]5CC[C@]34C)cccc12 | 15.5% (inactive)
16 | C=CCOc1ccc2c(c1)CC[C@@H]1[C@@H]2CC[C@@]2(C)[C@H]1CC[C@]2(C)O | 75.4% (inactive)
17 | COc1ccc2nc(-c3ccc(-n4cncc4-c4ccc(OC)c(N)c4)cc3)sc2c1 | 106% (inactive)
18 | CCCc1nn(C)c2c(=O)[nH]c(-c3cc(S(=O)(=O)N4CCN(C)CC4)ccc3OCC)nc12 | 80.2% (inactive)
19 | CC(C)(C)c1ccc(S(=O)(=O)O)s1 | -3.29% (active)
20 | CCN(CC)CCNc1ccc(Cl)cc1Cl | 94.6% (inactive)

Row | Structure (SMILES) | growth
21 | CN=C(NC)N/N=C(C)\C=N\NC(=NC)NC | 89.1% (inactive)
22 | C[n+]1c2ccccc2c(NC2CCNCC2)c2[nH]c3ccccc3c21 | 88.8% (inactive)
23 | Cc1nn(-c2ccc(Cl)cc2)c2nc3c(nc12)C(=O)c1ccccc1-3 | 82.9% (inactive)
24 | COc1ccc(/C(=C2\O[C@@H]([C@H](O)CO)[C@H]3OC(C)(C)O[C@@H]23)c2cc(OC)c(OC)c(OC)c2)cc1O | 105% (inactive)
25 | C=C(C[C@@](O)(C(=O)Oc1ccccc1)C(=O)C1CCCCC1)c1ccccc1 | 87.3% (inactive)
26 | O=C1Cc2cc(CCN3CCN(CCOCCO)CC3)c(Cl)cc2N1Cc1ccc(-c2ccccc2-c2nn[nH]n2)cc1 | 61% (inactive)
27 | O=C(NN(C(=O)c1ccccc1)c1cccs1)c1ccccc1 | 110% (inactive)
28 | NNC(=O)NO | 106% (inactive)
29 | CCOC(=O)c1ccccc1OC(=O)NNc1ccccc1 | 25.5% (inactive)
30 | COc1ccc(C2=NN(C(=O)c3cc(OC)c(OC)c(OC)c3)C(c3ccc(C#N)cc3)C2)cc1OC (stereo not given) | 5.45% (active)
31 | CNc1ccc(CSc2ccc(Cl)cc2)cc1 | -3.51% (active)
32 | NC(=O)NN=C(C1CC1)C1CC1 | 103% (inactive)
33 | CC(CCC(=O)O)(NC(=O)c1ccc([N+](=O)[O-])cc1)C(=O)O (stereo not given) | 108% (inactive)
34 | c1cnc2ccc3ncccc3c2c1 | 90.3% (inactive)
35 | CC(C)(C)c1ccc(C(O)CCCN2CCC(C(O)(c3ccccc3)c3ccccc3)CC2)cc1 (stereo not given) | 1.36% (active)
36 | COc1ccc(C2CC(c3ccc(OC)c(OC)c3)=NN2C(=O)c2cc(OC)c(OC)c(OC)c2)c(OC)c1 (stereo not given) | 34.6% (inactive)
37 | O=C1CN(CO)C(=O)CN1CO | 94.8% (inactive)
38 | COc1ccc(/C=N/NC(=O)c2ccc(S(C)(=O)=O)cc2)cc1OC | 89% (inactive)
39 | COc1c(O)cc2oc3cc(O)c(CC=C(C)C)c(O)c3c(=O)c2c1C/C=C(\C)CCC=C(C)C | 79.3% (inactive)
40 | CC(C)[O-].CC(C)[O-].CN(CCN(C)Cc1cc(F)cc(F)c1[O-])Cc1cc(F)cc(F)c1[O-].[Ti+4] | -11.1% (active)
